# Results as given in ChEMBL document CHEMBL1961873, “Compounds: GSK PKIS; Assays: Nanosyn kinase panel” (2012).
# Legend:
# [1] = target: 5'-AMP-activated protein kinase catalytic subunit alpha-2 (Homo sapiens) (UniProt P54646); conditions: at 1 µM
# [2] = target: T1, NUAK family SNF1-like kinase 1 (Homo sapiens) (UniProt O60285); conditions: at 0.1 µM
# T1 sequence (whole entry): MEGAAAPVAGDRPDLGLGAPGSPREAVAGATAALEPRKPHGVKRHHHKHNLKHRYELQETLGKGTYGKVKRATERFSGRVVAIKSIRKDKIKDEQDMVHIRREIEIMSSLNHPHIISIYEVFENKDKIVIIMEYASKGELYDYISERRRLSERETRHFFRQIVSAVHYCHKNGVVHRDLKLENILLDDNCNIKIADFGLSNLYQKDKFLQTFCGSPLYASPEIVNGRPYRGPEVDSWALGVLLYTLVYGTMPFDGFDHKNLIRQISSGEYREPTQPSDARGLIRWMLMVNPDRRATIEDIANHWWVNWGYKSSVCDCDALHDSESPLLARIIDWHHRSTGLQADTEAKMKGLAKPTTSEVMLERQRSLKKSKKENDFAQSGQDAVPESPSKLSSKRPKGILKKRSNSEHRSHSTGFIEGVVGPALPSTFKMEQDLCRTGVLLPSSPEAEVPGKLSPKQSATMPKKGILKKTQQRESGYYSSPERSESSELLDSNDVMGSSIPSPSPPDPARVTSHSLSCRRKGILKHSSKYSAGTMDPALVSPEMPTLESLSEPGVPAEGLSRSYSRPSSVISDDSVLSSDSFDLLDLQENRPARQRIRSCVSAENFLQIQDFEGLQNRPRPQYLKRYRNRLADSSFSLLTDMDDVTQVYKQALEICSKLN
# [3] = target: T1, NUAK family SNF1-like kinase 1 (Homo sapiens); conditions: at 1 µM
# [4] = target: T2, Serine/threonine-protein kinase BRSK1 (Homo sapiens) (UniProt Q8TDC3); conditions: at 0.1 µM
# T2 sequence (whole entry): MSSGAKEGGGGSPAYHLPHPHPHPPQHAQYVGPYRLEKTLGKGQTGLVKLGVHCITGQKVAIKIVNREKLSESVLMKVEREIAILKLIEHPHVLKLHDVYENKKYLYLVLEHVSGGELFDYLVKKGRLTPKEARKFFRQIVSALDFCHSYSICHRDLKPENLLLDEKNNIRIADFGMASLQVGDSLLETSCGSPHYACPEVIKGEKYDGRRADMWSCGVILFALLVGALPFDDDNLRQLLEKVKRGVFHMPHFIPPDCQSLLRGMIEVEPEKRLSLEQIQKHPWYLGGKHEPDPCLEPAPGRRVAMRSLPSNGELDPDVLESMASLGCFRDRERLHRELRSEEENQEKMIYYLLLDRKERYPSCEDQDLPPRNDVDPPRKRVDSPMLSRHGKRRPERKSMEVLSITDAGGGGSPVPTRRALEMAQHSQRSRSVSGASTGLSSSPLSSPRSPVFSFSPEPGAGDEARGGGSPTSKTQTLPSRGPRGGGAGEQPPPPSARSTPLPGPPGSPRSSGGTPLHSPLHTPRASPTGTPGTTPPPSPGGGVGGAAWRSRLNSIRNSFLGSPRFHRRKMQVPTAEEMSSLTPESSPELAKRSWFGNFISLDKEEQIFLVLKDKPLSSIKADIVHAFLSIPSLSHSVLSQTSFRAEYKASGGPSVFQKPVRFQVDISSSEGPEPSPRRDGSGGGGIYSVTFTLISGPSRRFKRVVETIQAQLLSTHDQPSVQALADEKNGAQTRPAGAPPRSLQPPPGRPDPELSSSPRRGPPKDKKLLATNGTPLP
# [5] = target: T2, Serine/threonine-protein kinase BRSK1 (Homo sapiens); conditions: at 1 µM
# [6] = target: T3, Serine/threonine-protein kinase BRSK2 (Homo sapiens) (UniProt Q8IWQ3); conditions: at 0.1 µM
# T3 sequence (whole entry): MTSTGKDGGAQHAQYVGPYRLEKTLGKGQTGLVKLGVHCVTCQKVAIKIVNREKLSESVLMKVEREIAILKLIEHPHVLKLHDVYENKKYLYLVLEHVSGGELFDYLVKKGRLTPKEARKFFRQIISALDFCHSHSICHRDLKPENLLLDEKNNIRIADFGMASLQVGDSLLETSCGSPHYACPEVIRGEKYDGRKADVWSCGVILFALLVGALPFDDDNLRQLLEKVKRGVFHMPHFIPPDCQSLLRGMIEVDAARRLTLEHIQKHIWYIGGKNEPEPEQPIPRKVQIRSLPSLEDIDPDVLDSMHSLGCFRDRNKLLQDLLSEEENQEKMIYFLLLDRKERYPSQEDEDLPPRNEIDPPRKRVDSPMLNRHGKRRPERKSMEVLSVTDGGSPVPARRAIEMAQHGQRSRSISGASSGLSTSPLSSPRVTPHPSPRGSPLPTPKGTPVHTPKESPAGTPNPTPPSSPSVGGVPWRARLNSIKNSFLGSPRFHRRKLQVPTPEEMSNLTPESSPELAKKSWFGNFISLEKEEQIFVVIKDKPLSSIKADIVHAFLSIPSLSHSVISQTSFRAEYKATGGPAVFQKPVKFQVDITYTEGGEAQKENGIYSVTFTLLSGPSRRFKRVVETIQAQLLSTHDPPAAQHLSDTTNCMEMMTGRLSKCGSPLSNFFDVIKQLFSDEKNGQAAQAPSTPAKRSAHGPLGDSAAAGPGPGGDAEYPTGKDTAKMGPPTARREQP
# [7] = target: T3, Serine/threonine-protein kinase BRSK2 (Homo sapiens); conditions: at 1 µM
# [8] = target: Calcium/calmodulin-dependent protein kinase type 1D (Homo sapiens) (UniProt Q8IU85); conditions: at 0.1 µM
# Calcium/calmodulin-dependent protein kinase type 1D (Homo sapiens), sequence (Q8IU85 whole entry, looked up): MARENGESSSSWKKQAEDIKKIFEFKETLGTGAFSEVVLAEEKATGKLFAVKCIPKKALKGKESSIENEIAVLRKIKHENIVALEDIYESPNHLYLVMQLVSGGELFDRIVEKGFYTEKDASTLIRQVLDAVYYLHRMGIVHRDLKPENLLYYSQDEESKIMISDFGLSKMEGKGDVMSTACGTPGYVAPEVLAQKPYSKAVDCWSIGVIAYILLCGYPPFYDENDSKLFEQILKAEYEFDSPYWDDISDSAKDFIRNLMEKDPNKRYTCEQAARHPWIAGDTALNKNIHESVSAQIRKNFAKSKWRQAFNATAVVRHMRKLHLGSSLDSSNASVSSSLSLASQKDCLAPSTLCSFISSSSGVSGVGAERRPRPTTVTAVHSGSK
# [9] = target: Calcium/calmodulin-dependent protein kinase type 1D (Homo sapiens) (UniProt Q8IU85); conditions: at 1 µM
# [10] = target: Calcium/calmodulin-dependent protein kinase type II subunit alpha (Homo sapiens) (UniProt Q9UQM7); conditions: at 0.1 µM
# Calcium/calmodulin-dependent protein kinase type II subunit alpha (Homo sapiens), sequence (Q9UQM7 whole entry): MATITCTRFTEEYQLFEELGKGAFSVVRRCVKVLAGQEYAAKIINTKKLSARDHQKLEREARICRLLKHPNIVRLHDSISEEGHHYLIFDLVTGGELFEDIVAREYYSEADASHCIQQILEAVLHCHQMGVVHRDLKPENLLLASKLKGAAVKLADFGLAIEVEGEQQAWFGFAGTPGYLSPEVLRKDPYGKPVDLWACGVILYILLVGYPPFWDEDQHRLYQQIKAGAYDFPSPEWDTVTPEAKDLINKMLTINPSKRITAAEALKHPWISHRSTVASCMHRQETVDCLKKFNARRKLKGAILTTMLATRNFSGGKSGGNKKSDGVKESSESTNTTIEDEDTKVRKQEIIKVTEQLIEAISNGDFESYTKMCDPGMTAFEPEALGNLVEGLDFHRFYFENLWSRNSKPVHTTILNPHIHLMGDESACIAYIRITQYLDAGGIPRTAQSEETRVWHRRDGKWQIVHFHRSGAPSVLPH
# [11] = target: Calcium/calmodulin-dependent protein kinase type II subunit alpha (Homo sapiens) (UniProt Q9UQM7); conditions: at 1 µM
# [12] = target: Calcium/calmodulin-dependent protein kinase type II subunit delta (Homo sapiens) (UniProt Q13557); conditions: at 0.1 µM
# Calcium/calmodulin-dependent protein kinase type II subunit delta (Homo sapiens), sequence (Q13557 whole entry): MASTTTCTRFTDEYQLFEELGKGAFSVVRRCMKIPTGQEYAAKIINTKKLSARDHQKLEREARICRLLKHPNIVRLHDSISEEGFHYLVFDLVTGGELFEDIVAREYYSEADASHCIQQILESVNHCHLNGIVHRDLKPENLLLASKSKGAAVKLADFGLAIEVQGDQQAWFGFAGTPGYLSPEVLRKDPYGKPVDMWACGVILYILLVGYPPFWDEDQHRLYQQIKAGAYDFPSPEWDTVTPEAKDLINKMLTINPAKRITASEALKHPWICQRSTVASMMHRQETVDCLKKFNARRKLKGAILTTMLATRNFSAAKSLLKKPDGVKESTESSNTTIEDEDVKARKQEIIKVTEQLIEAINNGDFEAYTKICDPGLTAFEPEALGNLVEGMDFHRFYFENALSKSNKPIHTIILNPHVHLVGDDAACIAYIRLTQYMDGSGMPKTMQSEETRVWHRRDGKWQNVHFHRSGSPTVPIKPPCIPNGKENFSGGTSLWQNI
# [13] = target: Calcium/calmodulin-dependent protein kinase type II subunit delta (Homo sapiens) (UniProt Q13557); conditions: at 1 µM
# [14] = target: T4, Calcium/calmodulin-dependent protein kinase type IV (Homo sapiens) (UniProt Q16566); conditions: at 0.1 µM
# T4 sequence (whole entry): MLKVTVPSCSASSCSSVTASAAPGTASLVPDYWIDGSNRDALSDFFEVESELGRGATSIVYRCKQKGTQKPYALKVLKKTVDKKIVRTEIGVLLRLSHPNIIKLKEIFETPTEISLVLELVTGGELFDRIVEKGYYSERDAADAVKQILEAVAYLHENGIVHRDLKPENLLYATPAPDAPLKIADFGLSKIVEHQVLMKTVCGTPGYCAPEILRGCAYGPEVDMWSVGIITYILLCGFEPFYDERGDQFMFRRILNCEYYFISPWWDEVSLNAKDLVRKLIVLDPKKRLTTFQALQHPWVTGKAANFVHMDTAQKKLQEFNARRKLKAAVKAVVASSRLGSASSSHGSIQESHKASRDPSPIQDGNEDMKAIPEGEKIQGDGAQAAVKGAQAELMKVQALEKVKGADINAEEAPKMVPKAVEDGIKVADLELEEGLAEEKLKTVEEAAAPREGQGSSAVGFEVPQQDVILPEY
# [15] = target: T4, Calcium/calmodulin-dependent protein kinase type IV (Homo sapiens); conditions: at 1 µM
# [16] = target: T5, Serine/threonine-protein kinase Chk1 (Homo sapiens) (UniProt O14757); conditions: at 0.1 µM
# T5 sequence (whole entry): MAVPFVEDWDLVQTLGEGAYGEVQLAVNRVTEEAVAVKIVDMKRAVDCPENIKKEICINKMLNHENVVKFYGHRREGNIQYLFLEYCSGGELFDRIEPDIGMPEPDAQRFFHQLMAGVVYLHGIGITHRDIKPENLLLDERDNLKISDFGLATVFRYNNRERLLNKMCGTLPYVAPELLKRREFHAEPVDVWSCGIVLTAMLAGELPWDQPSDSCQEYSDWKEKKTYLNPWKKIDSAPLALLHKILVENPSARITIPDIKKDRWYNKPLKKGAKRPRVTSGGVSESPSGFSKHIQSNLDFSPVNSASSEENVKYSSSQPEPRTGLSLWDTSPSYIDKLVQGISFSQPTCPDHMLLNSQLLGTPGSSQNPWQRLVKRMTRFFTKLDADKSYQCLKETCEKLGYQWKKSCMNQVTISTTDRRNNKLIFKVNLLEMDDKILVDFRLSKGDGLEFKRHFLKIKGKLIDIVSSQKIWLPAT
# [17] = target: T5, Serine/threonine-protein kinase Chk1 (Homo sapiens); conditions: at 1 µM
# [18] = target: Serine/threonine-protein kinase Chk2 (Homo sapiens) (UniProt O96017); conditions: at 0.1 µM
# Serine/threonine-protein kinase Chk2 (Homo sapiens), sequence (O96017 whole entry): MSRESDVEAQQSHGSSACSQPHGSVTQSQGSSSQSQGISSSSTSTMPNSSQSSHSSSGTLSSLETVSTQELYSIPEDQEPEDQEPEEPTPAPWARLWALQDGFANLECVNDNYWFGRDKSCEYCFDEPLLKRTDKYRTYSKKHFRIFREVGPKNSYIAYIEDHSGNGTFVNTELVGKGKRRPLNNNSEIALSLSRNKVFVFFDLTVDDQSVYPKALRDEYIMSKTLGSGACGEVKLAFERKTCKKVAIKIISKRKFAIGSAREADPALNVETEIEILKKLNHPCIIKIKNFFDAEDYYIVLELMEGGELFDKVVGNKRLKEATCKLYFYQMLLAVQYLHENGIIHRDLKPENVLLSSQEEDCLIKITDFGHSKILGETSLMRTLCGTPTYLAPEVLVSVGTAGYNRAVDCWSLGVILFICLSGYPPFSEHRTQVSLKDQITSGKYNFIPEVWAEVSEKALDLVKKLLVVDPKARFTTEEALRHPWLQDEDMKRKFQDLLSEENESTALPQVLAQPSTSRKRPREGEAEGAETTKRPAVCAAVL
# [19] = target: Serine/threonine-protein kinase Chk2 (Homo sapiens) (UniProt O96017); conditions: at 1 µM
# [20] = target: Death-associated protein kinase 1 (Homo sapiens) (UniProt P53355); conditions: at 0.1 µM;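 also: reported figure is the mean inhibition of DAPK1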
# Death-associated protein kinase 1 (Homo sapiens), sequence (P53355 whole entry, looked up): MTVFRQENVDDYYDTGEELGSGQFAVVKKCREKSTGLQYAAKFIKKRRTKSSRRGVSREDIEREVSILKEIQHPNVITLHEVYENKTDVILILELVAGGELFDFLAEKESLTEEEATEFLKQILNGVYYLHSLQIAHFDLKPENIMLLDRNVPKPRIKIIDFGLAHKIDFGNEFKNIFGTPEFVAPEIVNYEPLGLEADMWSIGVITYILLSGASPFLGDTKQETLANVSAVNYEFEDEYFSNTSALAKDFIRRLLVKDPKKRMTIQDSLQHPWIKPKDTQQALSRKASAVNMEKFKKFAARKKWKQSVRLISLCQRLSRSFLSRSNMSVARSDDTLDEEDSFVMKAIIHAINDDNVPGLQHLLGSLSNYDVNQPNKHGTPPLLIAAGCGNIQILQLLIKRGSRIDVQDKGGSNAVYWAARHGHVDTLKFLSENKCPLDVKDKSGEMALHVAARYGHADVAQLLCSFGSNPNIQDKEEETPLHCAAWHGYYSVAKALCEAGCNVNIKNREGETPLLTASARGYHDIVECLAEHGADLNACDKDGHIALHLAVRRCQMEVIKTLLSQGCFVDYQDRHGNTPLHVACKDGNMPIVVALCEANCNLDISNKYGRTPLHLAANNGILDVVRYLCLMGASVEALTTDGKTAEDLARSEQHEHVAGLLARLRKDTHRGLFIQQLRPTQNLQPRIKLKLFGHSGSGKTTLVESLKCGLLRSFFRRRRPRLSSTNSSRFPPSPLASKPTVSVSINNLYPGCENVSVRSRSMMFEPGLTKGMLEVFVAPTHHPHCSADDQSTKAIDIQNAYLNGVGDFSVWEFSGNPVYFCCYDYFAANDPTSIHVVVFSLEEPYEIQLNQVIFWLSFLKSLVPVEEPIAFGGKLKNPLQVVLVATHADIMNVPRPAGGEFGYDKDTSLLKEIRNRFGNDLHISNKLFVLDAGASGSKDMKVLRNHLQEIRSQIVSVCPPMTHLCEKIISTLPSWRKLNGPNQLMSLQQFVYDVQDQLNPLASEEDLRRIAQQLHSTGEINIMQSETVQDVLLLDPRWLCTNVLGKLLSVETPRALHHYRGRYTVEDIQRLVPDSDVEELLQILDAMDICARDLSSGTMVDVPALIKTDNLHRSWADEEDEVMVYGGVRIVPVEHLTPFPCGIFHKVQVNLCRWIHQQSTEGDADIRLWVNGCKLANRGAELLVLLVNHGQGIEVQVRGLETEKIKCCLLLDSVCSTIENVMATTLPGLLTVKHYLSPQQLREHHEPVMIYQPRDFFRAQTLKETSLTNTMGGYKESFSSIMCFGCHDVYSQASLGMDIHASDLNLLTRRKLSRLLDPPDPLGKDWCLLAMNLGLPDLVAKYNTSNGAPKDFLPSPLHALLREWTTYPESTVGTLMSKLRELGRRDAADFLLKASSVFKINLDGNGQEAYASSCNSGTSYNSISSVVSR
# 5'-AMP-activated protein kinase catalytic subunit alpha-2 (Homo sapiens), sequence (P54646 whole entry, looked up): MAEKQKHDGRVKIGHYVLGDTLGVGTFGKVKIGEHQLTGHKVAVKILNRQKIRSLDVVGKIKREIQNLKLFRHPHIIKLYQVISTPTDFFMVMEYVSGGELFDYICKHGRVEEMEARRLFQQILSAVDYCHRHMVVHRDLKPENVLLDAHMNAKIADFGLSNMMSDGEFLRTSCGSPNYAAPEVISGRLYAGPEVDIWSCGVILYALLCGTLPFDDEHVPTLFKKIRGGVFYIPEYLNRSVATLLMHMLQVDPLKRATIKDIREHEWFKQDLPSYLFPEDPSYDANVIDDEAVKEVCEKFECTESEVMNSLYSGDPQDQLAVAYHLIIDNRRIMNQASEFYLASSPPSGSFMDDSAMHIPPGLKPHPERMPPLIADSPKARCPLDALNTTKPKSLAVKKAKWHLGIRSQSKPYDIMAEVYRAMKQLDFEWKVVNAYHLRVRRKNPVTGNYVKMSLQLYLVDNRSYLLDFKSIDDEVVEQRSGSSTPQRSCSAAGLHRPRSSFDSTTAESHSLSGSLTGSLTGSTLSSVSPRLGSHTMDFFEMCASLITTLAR
SMILES,inhibition [1] [%],inhibition [2] [%],inhibition [3] [%],inhibition [4] [%],inhibition [5] [%],inhibition [6] [%],inhibition [7] [%],inhibition [8] [%],inhibition [9] [%],inhibition [10] [%],inhibition [11] [%],inhibition [12] [%],inhibition [13] [%],inhibition [14] [%],inhibition [15] [%],inhibition [16] [%],inhibition [17] [%],inhibition [18] [%],inhibition [19] [%],inhibition [20] [%]
O=C(Nc1n[nH]c2cc(-c3ccc(F)cc3)ccc12)C1CC1,6.01,0.71,2.52,4.68,26.2,6.41,33.5,0.43,1.06,0.76,5.83,2.59,3.77,-0.12,1.07,8.27,10.8,6.26,6.67,9.31
NS(=O)(=O)c1ccc(N/N=C2\C(=O)Nc3ccc4ncccc4c32)cc1,62.2,79.8,85.4,46,76,60.4,80.7,2.62,9.02,2.95,7.93,4.26,18.3,1.9,2.53,7.46,41.1,5,26.3,10.9
N#Cc1c(NC(=O)CN2CCOCC2)sc2c1CCCC2,2.26,2.61,4.86,0.57,1.52,2.72,3.03,-0.19,0.36,3.08,4.63,3.07,5.65,-1.76,-1.41,1.74,5.06,1.85,4.14,5.34
CCn1c(-c2nonc2N)nc2c(C#CC(C)(C)O)ncc(OC3CCNCC3)c21,43.3,6.16,42.9,1.45,10.5,2.8,19.2,1.83,8.97,3.85,5.73,4.43,8.15,1.96,6.84,2,4.29,2.65,7.53,4.3
COc1ccc(-c2cc3c(N)ncnc3o2)cc1,-2.04,2.2,2.41,-0.42,-0.34,0.68,1.73,1.05,2.96,-1.62,-0.48,-0.8,-0.85,0.63,-1.72,0.13,2.78,-1.09,3.25,-1.84
COc1cc2c(cc1Nc1nc(Nc3ccsc3C(N)=O)c3cc[nH]c3n1)N(C(=O)CN(C)C)CCC2(C)C,7.54,5.54,9.13,4.27,6.36,4.89,4.71,5.46,30.8,4.03,10.5,7.45,25.7,3.29,19.9,-0.75,-2.52,0.76,21.1,-1.5
